Some test systems named below: NCI-H23 lung; NCI-H226 lung; NCI-H322M lung; HOP-62 NSCLC; NCI-H460 lung; HOP-92 NSCLC; NCI-H522 lung; A549/ATCC NSCLC; 786-0 renal; COLO 205 colon.
What all share (assay): NCI-60 one-dose screen, 48 h (100 = growth as untreated, 0 = no growth, -100 = all killed)
Holding throughout (conditions): 10 µM unless noted

Where “and” joins values, the source holds several entries; their conditions need not be identical. Equal entries are not always repeated. Compounds without any hit were thinned out: in the full panel of roughly 83,000, 20% have a hit.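 Percent growth is the endpoint: 0 to 100 indicates growth inhibition (40 means 60% inhibition), 0 means no net growth, and negative values indicate cell death.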 Calls of active or inactive are those of the source. The calls were made as follows: active = growth percent below 10; inactive = the rest.

Regarding `O=S(=O)(Nc1ccccc1)C1CCCCC1`, the growth in the test with NCI-H23 lung is 98.6% (inactive) and 96.6% (inactive); in the test on NCI-H226 lung it was 106% (inactive) and 103% (inactive); with NCI-H322M lung, 103% (inactive) and 116% (inactive); in the test with HOP-62 NSCLC, 107% (inactive) and 101% (inactive); in the test on NCI-H460 lung, 112% (inactive) and 118% (inactive); in the test with HOP-92 NSCLC it was 113% (inactive) and 108% (inactive). Besides, the growth in the test with NCI-H522 lung is 84.5% (inactive) and 94.1% (inactive); in the test with A549/ATCC NSCLC it was 98.7% (inactive) and 108% (inactive); in the test on 786-0 renal, 105% (inactive) and 110% (inactive); with COLO 205 colon, 102% (inactive) and 122% (inactive).
For `CC(=O)Oc1cc(C(=O)O)cc(OC(C)=O)c1OC(C)=O`, the growth in the test on NCI-H23 lung is 103% (inactive) and 97.3% (inactive); in the test on NCI-H226 lung, 96.4% (inactive) and 89.6% (inactive); in the test with NCI-H322M lung, 116% (inactive) and 102% (inactive); in the test on HOP-62 NSCLC, 88.8% (inactive) and 99% (inactive); in the test with NCI-H460 lung, 113% (inactive) and 108% (inactive); in the test on HOP-92 NSCLC, 99.1% (inactive) and 107% (inactive). For the same compound, the growth in the test on NCI-H522 lung was 100% (inactive) and 93.4% (inactive); in the test with A549/ATCC NSCLC, 103% (inactive) and 90.1% (inactive); in the test on 786-0 renal, 111% (inactive) and 102% (inactive); in the test on COLO 205 colon, 125% (inactive) and 122% (inactive).
On to `Cc1cc(O)c(C(C)C)cc1N`, for which the growth with NCI-H23 lung is 97.5% (inactive) and 92.7% (inactive); in the test on NCI-H226 lung, 108% (inactive) and 93.1% (inactive); in the test on NCI-H322M lung, 122% (inactive) and 102% (inactive); with HOP-62 NSCLC, 90% (inactive) and 109% (inactive); with NCI-H460 lung, 121% (inactive) and 103% (inactive); in the test with HOP-92 NSCLC it was 100% (inactive). The growth with NCI-H522 lung is 82.5% (inactive) and 86.9% (inactive); with A549/ATCC NSCLC, 109% (inactive) and 110% (inactive); in the test on 786-0 renal it was 97.2% (inactive) and 105% (inactive); with COLO 205 colon it was 130% (inactive) and 126% (inactive).
Turning to `Oc1c(Cl)cc(Cl)cc1Sc1cc(Cl)cc(Cl)c1O`, the growth was 11.4% (inactive) and 6.4% (active) and 76% (inactive) in the test on NCI-H23 lung; 94.5% (inactive) and 48.1% (inactive) and 88.3% (inactive) with NCI-H226 lung; 25.6% (inactive) and 33.1% (inactive) and 87.1% (inactive) in the test on NCI-H322M lung; 85.8% (inactive) and 61.6% (inactive) in the test with HOP-62 NSCLC; 7.66% (active) and 11.8% (inactive) and 62.3% (inactive) in the test with NCI-H460 lung; -12.5% (active) and -28.3% (active) and 32.7% (inactive) with HOP-92 NSCLC. Besides, the growth with NCI-H522 lung was 2.94% (active) and -18.8% (active) and 48.9% (inactive); with A549/ATCC NSCLC, 62.5% (inactive) and 8.2% (active) and 88.4% (inactive); in the test with 786-0 renal, 47.7% (inactive) and 104% (inactive); in the test on COLO 205 colon, 118% (inactive) and 87.9% (inactive) and 110% (inactive).
Take `O=C1NC(=O)C2(CCc3ccccc32)N1` (stereo not given): the growth in the test with NCI-H23 lung was 108% (inactive) and 89.4% (inactive); with NCI-H226 lung, 101% (inactive) and 92.9% (inactive); with NCI-H322M lung it was 98.8% (inactive) and 106% (inactive); with HOP-62 NSCLC it was 105% (inactive) and 88.3% (inactive); with NCI-H460 lung, 98.3% (inactive) and 116% (inactive); in the test on HOP-92 NSCLC, 174% (inactive). The growth in the test with NCI-H522 lung was 98.6% (inactive) and 80.6% (inactive); in the test on A549/ATCC NSCLC it was 97.4% (inactive) and 91.4% (inactive); with 786-0 renal, 115% (inactive) and 94.7% (inactive); in the test on COLO 205 colon, 97.4% (inactive) and 108% (inactive).
In the case of `O=C(Nc1cccc(-n2ccc3c(NC(=O)c4ccccc4)nccc32)c1)c1ccc(Cl)c(C(F)(F)F)c1`, the growth in the test on NCI-H23 lung was -9.83% (active) and 72.4% (inactive); with NCI-H226 lung it was 34.5% (inactive) and 75.3% (inactive); with NCI-H322M lung it was 22.6% (inactive) and 79.3% (inactive); in the test with HOP-62 NSCLC it was -50.5% (active) and 67.7% (inactive); with NCI-H460 lung it was -51.4% (active) and 12.8% (inactive); in the test on HOP-92 NSCLC, -13.5% (active). The growth with NCI-H522 lung is 82.8% (inactive); in the test on A549/ATCC NSCLC it was 36.8% (inactive); in the test with 786-0 renal it was -74.9% (active) and 48% (inactive); with COLO 205 colon, -49.7% (active) and 55.7% (inactive).
On to `Cc1cc(O)c2c(c1)C(=O)c1cc(O)cc(O)c1C2=O`, for which the growth is 71% (inactive) and 91.7% (inactive) in the test with NCI-H23 lung; 84.8% (inactive) and 90.8% (inactive) with NCI-H226 lung; 94.6% (inactive) and 107% (inactive) with NCI-H322M lung; 97.9% (inactive) and 78.1% (inactive) in the test with HOP-62 NSCLC; 98% (inactive) and 102% (inactive) in the test with NCI-H460 lung; -3.28% (active) and 20.5% (inactive) with HOP-92 NSCLC. In addition, the growth in the test on NCI-H522 lung is 61% (inactive) and 78.8% (inactive); with A549/ATCC NSCLC, 77.5% (inactive) and 81.1% (inactive); in the test on 786-0 renal, 74.6% (inactive) and 83.3% (inactive); in the test on COLO 205 colon, 102% (inactive) and 96.7% (inactive).
With `CCN(CC)CCCC(C)Nc1cnc(C(=O)Nc2cc(F)cc3cccnc23)cn1` (stereo not given), the growth with NCI-H23 lung is 81.4% (inactive) and -25.1% (active); in the test with NCI-H226 lung, 85.1% (inactive) and 49.5% (inactive); in the test on NCI-H322M lung, 63.8% (inactive) and 0.121% (active); in the test with HOP-62 NSCLC, 64.1% (inactive) and -14.1% (active); with NCI-H460 lung, 69.5% (inactive) and -75.9% (active); with HOP-92 NSCLC it was 37.5% (inactive) and -76.6% (active). The growth in the test with NCI-H522 lung is 52.7% (inactive) and -59.4% (active); in the test on A549/ATCC NSCLC, 58% (inactive) and 18.9% (inactive); with 786-0 renal it was 68.4% (inactive) and -55.1% (active); in the test with COLO 205 colon, 3.11% (active) and -50.9% (active).

Source of the values: PubChem BioAssay (NCI).
